# Measured values published in PubChem BioAssay AID624377 (The Scripps Research Institute Molecular Screening Center, 2012).
# Screen size: about 360,000 compounds; about 680 (0.19%) were called active. What follows is part of a selection rich in actives, with near analogues and random picks from the rest. Unmarked numbers belong to inactive results. Rule as the data show it: active = inhibition above about 25%; inactive = the rest.
# Target: Arf-GAP with SH3 domain, ANK repeat and PH domain-containing protein 1 (Homo sapiens) (UniProt Q9ULH1)
# Sequence (Q9ULH1 325-724 limits assumed): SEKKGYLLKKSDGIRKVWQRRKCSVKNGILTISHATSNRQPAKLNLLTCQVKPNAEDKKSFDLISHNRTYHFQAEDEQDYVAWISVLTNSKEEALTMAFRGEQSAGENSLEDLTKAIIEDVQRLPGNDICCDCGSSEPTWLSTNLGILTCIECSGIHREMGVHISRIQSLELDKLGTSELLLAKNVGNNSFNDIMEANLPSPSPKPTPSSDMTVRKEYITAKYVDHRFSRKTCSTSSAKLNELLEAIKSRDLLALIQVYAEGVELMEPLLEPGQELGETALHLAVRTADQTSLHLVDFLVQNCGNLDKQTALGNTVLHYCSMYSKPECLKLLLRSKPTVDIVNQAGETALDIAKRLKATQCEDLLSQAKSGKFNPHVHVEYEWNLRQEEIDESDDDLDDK
# Test: inhibitors of human ASAP1 ArfGAP activity, primary screen, biochemical, fluorescence polarization (AID 624377);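 also: 0% = vehicle with enzyme and substrate and 100% = no enzyme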
# Details: ASAP1-stimulated ARF1 GTP hydrolysis, GDP FP detection; at 16.5 µM; stronger effect = higher value
row,SMILES,inhibition
1,COc1ccc(CNS(=O)(=O)c2cc(Br)ccc2Br)cc1,-8.38%
2,CCC(=C/c1sc2ccc3ccccc3c2[n+]1C)/C=C1\Sc2ccc3ccccc3c2N1C,41.1% (active)
3,Cc1cc(OC(=O)NCCc2ccc(F)cc2)ccc1F,-5.01%
4,C=CCN=C1NC(c2cccc(C(F)(F)F)c2)C(C(=O)OC)=C(C)N1C (configuration not stated),-4.81%
5,C=CCC[C@H](CCCCC)OC(=O)/C=C/[C@H](O)[C@@H](O)C[C@@H](O)CC=C,5.11%
6,O=C(NCc1ccccc1)[C@H]1CCCN1C(=O)[C@H]1CCCN1C(=O)c1cc(F)cc(F)c1,5.35%
7,CN1C(=O)C2CC(O)C(SC3CC4C(=O)N(C)C(=O)C4CC3O)CC2C1=O (configuration not stated),-4.75%
8,CC(=O)N(C1=C(Cl)C(=O)c2ccccc2C1=O)c1ccc(C(=O)O)cc1,29.4% (active)
9,Nc1c(-c2cccc(Cl)c2)cnn1-c1cccc([N+](=O)[O-])c1,3.08%
10,CCn1c2ccccc2c2cc(NC(=S)N3CCOCC3)ccc21,-2.05%
11,Cc1ccc(NC(=O)N2c3ccccc3SC2c2ccco2)c(C)c1 (configuration not stated),0.24%
12,O=CNc1cc(-c2ccc(C(=O)N3CCOCC3)cc2)cn2c(-c3ccc(F)cc3)cnc12,7.38%
13,CC(=O)C1=C(C)N(Cc2ccc(Cl)cc2)C(=S)NC1c1ccc(F)cc1 (configuration not stated),-0.95%
14,CC(=O)Nc1cc(-c2ccc(N3CCN(C)CC3)cc2)cn2c(-c3cccc(C(=O)N(C)C)c3)cnc12,40.6% (active)
15,CCN1CCN(CCNC(=O)c2ccc3c(c2)NC(=O)/C(=C\c2ccc(OC)c(OC)c2)S3)CC1,25.9% (active)
16,COC(=O)c1ccc(CN2C(=O)[C@]3(OCCC=C[C@H]3C)c3c(Br)cccc32)cc1,8.64%
17,C[C@H](O)[C@@H]1CN2CCc3ccc(-c4ccc5c(c4)OCO5)cc3[C@@H]2C[C@@H]1N(C)C(=O)C1CCCCC1,-4.95%
18,Cc1cccc(N2Cc3ccccc3C2=NC(=O)c2ccc(Cl)nc2)c1,-4.91%
19,O=C(O)Cn1cnc2c(NCc3ccccc3)ncnc21,-0.64%
20,NC(=O)c1ncn([C@@H]2O[C@H](C(=O)O)[C@@H](O)[C@H]2O)n1,-8.9%
21,CCCCCCCCN1C(=O)[C@@H](CC(=O)NCc2ccccc2)C[C@@]2(C(=O)OC)C1=C[C@H](C(C)(C)C)O[C@@H]2C,4.65%
22,O=C(NCc1ccccc1)[C@H]1CCCN1C(=O)[C@H]1CCCN1C(=O)N1CCOCC1,11.6%
23,Nc1nc2c(ncn2[C@@H]2O[C@H](C(=O)N[C@H](Cc3ccccc3)C(=O)NCC3CCCCC3)[C@@H](O)[C@H]2O)c(=O)[nH]1,5.87%
24,CN(C)C(=O)c1ccc(NC(=O)c2ccccc2-c2ccccc2)cc1,6.53%

row,SMILES,inhibition
1,COC(=O)N1Cc2ccnnc2CC1c1ccccc1Br (configuration not stated),7.59%
2,Nc1ncnc2c1ncn2[C@@H]1O[C@H](C(=O)N[C@@H](CCc2ccccc2)C(=O)NCC(=O)N2CCOCC2)[C@@H](O)[C@H]1O,-8.44%
3,OCCNCCOc1ccc(Cl)c(Cl)c1,-8.06%
4,O=C(NCc1ccccc1)[C@@H]1CCCN1C(=O)[C@H]1CCCN1C(=O)c1cccc(Cl)c1,5.06%
5,CCOC(=O)C1CSCCS(=O)(=O)N1Cc1ccc(Cl)cc1 (configuration not stated),1.02%
6,CC(=O)Nc1cc(-c2ccc(N3CCN(C)CC3)cc2)cn2c(-c3ccc(F)cc3)cnc12,24.7% (active)
7,COc1cccc(CC(=O)N2CCN(C(=O)C(=O)c3cccc(C(F)(F)F)c3)CC2)c1,3.01%
8,C#CCN([C@@H](C)C(=O)OCC)S(=O)(=O)c1ccc(Br)cc1F,3.17%
9,COC(=O)C1=C(C)N(Cc2ccccc2C(F)(F)F)C(=NCC2CC2)NC1c1cccc(Cl)c1 (configuration not stated),17.5%
10,COC(=O)C1=C(C)N(Cc2ccc(F)cc2)C(=S)NC1c1cccc(Cl)c1 (configuration not stated),-11.5%
11,COC(=O)c1cc2c(c3c4cc(F)ccc4n(S(=O)(=O)c4ccccc4)c13)C(=O)N(Cc1ccccc1OC)C2,-0.6%
12,C[C@@H]1CN([C@H](C)CO)C(=O)CCCn2cc(nn2)CO[C@H]1CN(C)C(=O)Nc1ccc(N2CCCCC2)cc1,-5.8%
13,COC(=O)c1ccc(NCC(=O)c2ccccc2)cc1,24.7% (active)
14,COc1ccc(C(CNC(=O)c2cccc(S(=O)(=O)Nc3ccccc3Cl)c2)N2CCOCC2)cc1 (configuration not stated),26.3% (active)
15,O=C(NS(=O)(=O)c1cccs1)[C@H]1O[C@@H](n2ccc(=O)[nH]c2=O)[C@H](O)[C@@H]1O,-0.42%
16,CCN1C(=O)N[C@@H]2C[C@H](C(=O)N3CCCC3)[C@H](C)[C@H](c3ccccc3)C[C@@H]21,9.08%
17,COC(=O)C1=C(C)N(Cc2ccccc2C(F)(F)F)C(=NCc2ccc(OC)cc2)NC1c1cccc(C(F)(F)F)c1 (configuration not stated),-0.5%
18,COC(=O)Cc1nnn2c1[C@H](C)[C@@H](OC)c1cc(Br)ccc1-2,8.77%
19,COC(=O)[C@]12C[C@H](CC(=O)NCCCCc3ccccc3)C(=O)N(Cc3ccc4c(c3)OCO4)C1=C[C@H](C(C)(C)C)O[C@@H]2C,-6.7%
20,CCn1c2ccccc2c2cc(NC(=O)C/C(C)=N/NC(=O)c3ccccc3N)ccc21,27% (active)
21,COCc1[nH]nc2c1C(c1ccccc1)N(c1ccccc1)C2=O (configuration not stated),-1.83%
22,Fc1ccc(-c2ccc(-c3nn4c(-c5ccco5)nnc4s3)o2)cc1,-2.12%
23,O=S1(=O)c2c(cccc2N2CCCC2)O[C@H](COCc2ccccc2)CN1C1CC1,-12.9%
